# Experimental data reported in the supplement of paper PMC6555819.
# What was measured:
# Assay in all cases: PBM binding z-score (relative to random genomic background probes); higher = stronger binding; sequences stand for … in GC…GCGATTGACAGCGTAGAATGAAGG
# [1] = tested on: RARb homodimer (NR concentration 270 nM)
# Summary of the method: (§1)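 On custom Agilent 4×180K arrays, double-stranded probes with 34-nt variable regions carried direct-repeat seeds, single-nucleotide variants, half-site ablations or random human genomic background. Ligand-free nuclear receptor dimers were applied for 1 h, and binding was read with antibodies against each partner (one per run). Binding z-scores come from regression-normalized fluorescence, with the random background probes as reference.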
# [2] = tested on: RARg:RXRa (NR concentration 270 nM, RXRa partner concentration 90 nM)
# Summary of the method: as §1
# [3] = tested on: RARg homodimer (NR concentration 270 nM)
# Summary of the method: as §1
# [4] = tested on: RXRa DBDmut IVT, anti-RXR (DBD mutation: RXRa K156A/R161A, NR concentration 90 nM)
# Summary of the method: as §1
# [5] = tested on: RXRa homodimer (NR concentration 180 nM)
# Summary of the method: as §1
# [6] = tested on: THRa:RXRa (NR concentration 90 nM, RXRa partner concentration 90 nM)
# Summary of the method: as §1
# [7] = tested on: THRa homodimer (NR concentration 90 nM)
# Summary of the method: as §1
# [8] = tested on: VDR homodimer (NR concentration 270 nM)
# Summary of the method: as §1
Sequence,PBM binding z-score [1],PBM binding z-score [2],PBM binding z-score [3],PBM binding z-score [4],PBM binding z-score [5],PBM binding z-score [6],PBM binding z-score [7],PBM binding z-score [8]
CTACCAGGGTGAACAAGGTCGTTGATTACTATTC,1.69,1.59,0.976,0.927,1.85,3.28,1.27,2.42
GCATATGGGTAATACAAGGTGAAAGTCCGATTGT,0.725,0.405,0.402,0.208,0.486,3.98,0.841,0.115
TCAGATAGGTGAAGGTAACTCAGGTACGCAGTCG,0.689,0.578,0.814,1.22,1.08,1.17,0.217,0.382
ACTATTGGTTGACTTAGGGCAACCGATACGACGC,0.788,0.838,0.894,0.419,0.479,1.66,0.213,-0.0545
CCTCAAAGTTCAACTAAGGTAACGTAAAGCACGC,4.3,6.18,6.74,4.41,5.11,5.29,2.38,4.44
CCAACTGGGCCATTCAGAGGTCATTGATCATATG,3.76,4.28,2.94,1.22,3.98,3.12,1.3,3.31
CCTACTGGGCCATCAGGTCACTGATATCAACGTT,2.82,2.28,2.5,-0.0787,1.54,3.34,3.44,0.813
TCTTGTCGATCAGCAGGTTAAGAAAGCTGGCCAA,0.242,-0.108,-0.509,0.615,0.217,0.316,-0.476,-0.421
TCATATAGGTAAATGCTAGGTGAAAGACCGATCT,0.314,0.683,0.454,1.44,1.15,1.32,0.328,0.112
GGATCGAGGGCATTCGAGTTGATAGCATGGCGAT,0.818,1.07,1.25,3.06,0.598,3.39,-0.117,3.49
CGTCAAAGTTGAACTAAGGTAACGTAAAGCACGC,1.98,2.06,1.86,0.678,1.68,4.72,1.74,0.519
GCAGACAGGTGAAACGCAGGTATCTCAGGGTGGC,0.0151,0.137,0.315,-0.484,0.588,0.272,-0.471,-0.528
CTCGAAAGGTCGTGCTCAGGTGAATATACCAAAC,3.06,5.46,4.17,2.45,5.01,4.38,1.6,1.27
TCGAGTAGGTTAGTCGGGGAATTCAGCCAACATA,0.122,-0.408,-0.41,0.0963,-0.255,0.163,-0.3,-0.495
CATACTGGGCCATTCAGAGGTCATTGATCATATG,4.15,4.52,3.48,1.39,3.85,3.21,1.4,3.67
CCTCCGAGGACAACAGGAGGTCAGAGCTGCCAGA,3.75,3.41,3.21,0.726,2.02,3.58,2.36,1.61
